Rows were chosen to be rich in hits. Some 12% of all compounds tested hit in one or more screens of this group.
Lmaj promast = inhibitors of Leishmania major promastigote growth; Leishmania major promastigotes, resazurin fluorescence viability; inhibition, % at 10 µM; 9% of 200,000 active; AID 1063; in the data active = inhibition above about 50%;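 also: promastigotes grown with compound for 44 hours at 28 °C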
Ins promoter up = MIN6 insulin promoter up-regulation; MIN6 insulin promoter-GFP reporter, high-content imaging; stronger effect = higher value; z-score at 5 µM; 0.3% of 190,000 active;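 active = z-score above 3 at 5 µM with at least 500 cells counted in the well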
ROMK mod = human ROMK K+ channel modulation, primary screen; B-score at 10 µM; P48048; 2% of 130,000 active; Tet-inducible ROMK, thallium flux fluorescence; actives lie on both sides; AID 1918;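 active = signal ratio slope over the read window, or its plate-corrected B-score, at least 3 SD from the plate mean, either direction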;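 also: B-score of the F/F0 ratio slope over 7 to 12 s after thallium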
Target sequence (P48048 whole entry, looked up): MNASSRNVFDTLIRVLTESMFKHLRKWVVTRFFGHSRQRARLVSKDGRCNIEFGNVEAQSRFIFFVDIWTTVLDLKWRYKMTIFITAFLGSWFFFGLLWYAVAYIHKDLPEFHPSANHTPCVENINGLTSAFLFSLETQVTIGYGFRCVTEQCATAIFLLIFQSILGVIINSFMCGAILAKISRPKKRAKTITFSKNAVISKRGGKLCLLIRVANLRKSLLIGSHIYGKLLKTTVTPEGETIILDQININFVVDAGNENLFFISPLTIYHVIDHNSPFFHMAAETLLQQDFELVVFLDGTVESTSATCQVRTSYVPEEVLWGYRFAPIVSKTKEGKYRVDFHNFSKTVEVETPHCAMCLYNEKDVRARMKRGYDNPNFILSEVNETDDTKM
Insulin prom inh = TRM-6 insulin promoter activity inhibition. TRM-6 cells (human fetal islet line), insulin promoter-eGFP reporter, imaging; reporter expression induced with tamoxifen. inhibition, % at 2 µM. 0.9% of 130,000 active. AID 1273;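 active = inhibition above the mean plus 3 SD, with well images judged a real hit on visual review, cut at about 60% in these data, passing the limit was not always enough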
KCC2 mod = modulates chloride dependent transport by human KCC2; 2.2% of 190,000 active; B-score of Tl+ flux slope (higher = more flux/activation; lower = inhibition) at 10 µM; KCC2 cells, thallium flux FluoZin-2 fluorescence; Q9H2X9;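 active = thallium flux slope and its plate-corrected score both differing from the plate sample mean at a set confidence after two filtering rounds, in either direction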;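 also: slope of fluorescence scaled to starting intensity during 10 to 20 s after thallium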
WT yeast gro inh = growth inhibition of WT yeast, mitochondrial fusion screen; 2.1% of 190,000 active; inhibition, % at 10 µM; mitochondrial fusion phenotypic screen, WT strain; AID 1362; in the data active = inhibition above about 58%; tested in S. cerevisiae
* = called active by the depositor.

O=C(c1ccccc1)C1C(=O)c2ccccc2C1=O was read as Lmaj promast -5, Ins promoter up 0.24 and WT yeast gro inh -20.
For CCC(=O)N1c2ccc(S(=O)(=O)CCC(=O)NC3CCCC3)cc2CC1C (stereo not drawn) the results were Lmaj promast -3, Ins promoter up 0.83, ROMK mod -0.35, Insulin prom inh 12 and WT yeast gro inh -11.
`Cc1cc(C)cc(NC(=O)C2CCCN2C(=O)NC2CCCCC2)c1` (stereo not drawn) gave Lmaj promast 7, Ins promoter up -0.26, ROMK mod -0.0014, KCC2 mod 0.1 and WT yeast gro inh 3.
`Cc1cc(N/N=C/c2ccc(Cl)cc2Cl)nc(NCc2ccccc2)n1` gave Lmaj promast 62*, KCC2 mod -1.6 and WT yeast gro inh 83*.
`Cc1ccc(C(=O)N/C(=C\c2cccs2)C(=O)N2CCCCCC2)cc1` gave Lmaj promast -7, Ins promoter up -0.13, Insulin prom inh 16, KCC2 mod 0.73 and WT yeast gro inh 1.
`COc1ccccc1N(C)S(=O)(=O)c1ccc(C(=O)NCc2ccc3c(c2)OCO3)cc1` gave Lmaj promast 99*, Ins promoter up 1.5, ROMK mod -1, KCC2 mod -2.1 and WT yeast gro inh -1.
Screening COc1cccc(C(c2nnnn2Cc2ccccc2)N2CCN(C(=O)c3ccco3)CC2)c1OC (stereo not drawn) returned Lmaj promast 79*, Ins promoter up -0.13, Insulin prom inh -22, KCC2 mod -0.54 and WT yeast gro inh 3.
`Cc1ccc(C(=O)N2CC(=O)Nc3ccc(F)cc3C2c2ccc(F)cc2)cc1[N+](=O)[O-]` (stereo not drawn) gave Lmaj promast 10, Ins promoter up 0.48, KCC2 mod 1.1 and WT yeast gro inh 19.
Screening CN(C)c1ccc(C2CC(c3cccc(NS(C)(=O)=O)c3)=NN2C(=O)c2ccccc2)cc1 (stereo not drawn) returned Lmaj promast 60*, Ins promoter up -0.85, KCC2 mod -0.74 and WT yeast gro inh 5.
Screening COc1cc(NC(=O)c2cc3c(Cl)nc4ccccc4c3s2)cc(OC)c1OC returned Lmaj promast 57*, Ins promoter up -1.1, Insulin prom inh 48, KCC2 mod 1.3 and WT yeast gro inh 8.
`Cc1ccc(-c2ccc(/C=C3\C(=O)ON=C3c3ccccc3)o2)c([N+](=O)[O-])c1` gave Lmaj promast 98*, Ins promoter up -0.15, Insulin prom inh -45, KCC2 mod -0.77 and WT yeast gro inh 36.
Screening CC(C)N1CCN(c2ccncc2S(=O)(=O)N2CCOCC2)CC1 returned Lmaj promast 11, Ins promoter up -0.22, Insulin prom inh -3, KCC2 mod 0.64 and WT yeast gro inh 7.
Cc1cc2cc(C(c3nnnn3C(C)(C)C)N(Cc3ccco3)CC3CCCO3)c(=O)[nH]c2cc1C (stereo not drawn) was read as Lmaj promast -6, Ins promoter up -0.42, Insulin prom inh 20, KCC2 mod -0.018 and WT yeast gro inh 17.
`COc1ccc(CN2C(=O)CCCc3ccccc32)cc1` gave Lmaj promast -1, Ins promoter up -0.24, ROMK mod 0.071, KCC2 mod -0.12 and WT yeast gro inh -14.
Screening Oc1ccc(/C=N/n2cc(-c3ccccc3)[nH]c2=S)cc1 returned Lmaj promast 6, Ins promoter up 0.66, ROMK mod 0.23, Insulin prom inh 33, KCC2 mod 0.14 and WT yeast gro inh 16.
COc1ccc(C(=O)N/N=C/c2ccc(OC)c(OS(=O)(=O)c3ccccc3)c2)cc1 was read as Lmaj promast 91*, Ins promoter up -0.19, Insulin prom inh 5, KCC2 mod -2.5 and WT yeast gro inh 17.
O=c1cc(CN2CCN(C/C=C/c3ccccc3)CC2)c2cc(O)ccc2o1 was read as Lmaj promast 51*, Ins promoter up -1.1, ROMK mod -0.6, Insulin prom inh -22, KCC2 mod -0.9 and WT yeast gro inh -6.
For Cc1ccc(NS(=O)(=O)c2ccc(C(=O)N3CCN(c4ncccn4)CC3)cc2)cc1 the results were Lmaj promast -11, Ins promoter up 0.46, ROMK mod -1.3, Insulin prom inh 31 and WT yeast gro inh 1.
For CC1CCCN(CCOc2ccc3ccccc3c2Br)C1 (stereo not drawn) the results were Lmaj promast 88*, Ins promoter up -0.94, ROMK mod 1.3, KCC2 mod 0.11 and WT yeast gro inh 59.
Screening CC(C)C(C)(C#N)NC(=O)CSc1nc(C2CCCCC2)n(-c2ccccc2)n1 (stereo not drawn) returned Lmaj promast 80*, Ins promoter up -0.21, ROMK mod -1.7, Insulin prom inh 21, KCC2 mod -0.077 and WT yeast gro inh -1.
Screening O=C(NC(=S)Nc1ccc(NC(=O)c2cccs2)cc1)c1ccco1 returned Lmaj promast 32, Ins promoter up -0.05, Insulin prom inh 10, KCC2 mod 0.37 and WT yeast gro inh 5.
For Oc1ccc(CNCC2COc3ccccc3O2)cc1 (stereo not drawn) the results were Lmaj promast 88*, Ins promoter up 1.7, Insulin prom inh 50 and WT yeast gro inh -2.
For CC(C)C(OC(=O)c1cccs1)C(=O)NCc1ccco1 (stereo not drawn) the results were Lmaj promast 2, Ins promoter up 0.11, Insulin prom inh 28, KCC2 mod -0.07 and WT yeast gro inh -18.
Cc1cccc(NC(=O)C2CCCN(S(=O)(=O)c3cccc4nonc34)C2)c1 (stereo not drawn) was read as Lmaj promast -4, Ins promoter up 0.48, ROMK mod -0.55, Insulin prom inh -63, KCC2 mod 0.12 and WT yeast gro inh -5.
`CN(C)CCCNC(=O)c1cc2c3ccccc3n(C)c2s1` gave Lmaj promast 91*, Ins promoter up -0.32, Insulin prom inh 50, KCC2 mod -1.1 and WT yeast gro inh -7.
COC(=O)c1ccc(CN2CCN(CC(C)C)C(CCO)C2)cc1 (stereo not drawn) was read as Ins promoter up 0.4 and KCC2 mod 0.71.
`Cc1[nH]nc2c1C(c1ccc3c(c1)OCO3)C(C#N)=C(N)O2` (stereo not drawn) gave Lmaj promast 35, Insulin prom inh 13, KCC2 mod -0.029 and WT yeast gro inh -1.
O=C(CN(C(=O)CSc1nc2ccccc2o1)c1ccccc1F)NC1CCCCC1 was read as Lmaj promast 65*, Ins promoter up -0.2, ROMK mod -1.2, Insulin prom inh 3, KCC2 mod -0.98 and WT yeast gro inh -11.
For Cc1ccc(C(C)C)c(OCCNC(=S)Nc2cccc3ccccc23)c1 the results were Lmaj promast 31, Ins promoter up -0.72, Insulin prom inh -48 and WT yeast gro inh 72*.
`COC(=O)c1sccc1NC(=O)CC1C(=O)NCCN1C(=O)c1c(F)cccc1Cl` (stereo not drawn) gave Ins promoter up 0.2 and KCC2 mod 0.094.

Screening data from PubChem.
